TDP1 cell CPT – DT40-hTDP1 cell growth loss with CPT | 12% of 420,000 active | chicken DT40 Tdp1-/-;hTDP1 cells + 20 nM CPT, ATP luminescence, 48 h | AID 686979 | Potency, µM (doses to about 46.2 µM), for inactives: top-dose activity change, negative = growth inhibition, most hits filed as inhibitors; further: on the % scale 0 is the no-effect control and ±100 the full control effect; nearly all actives have a fitted effect of over 55% in size
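Cell growth measured by CellTiter-Glo luminescence after a minimum 48 h, 37 C compound exposure with 20 nM CPT in Tdp1-knockout DT40 cells stably expressing hTDP1, seeded 400/well; qHTS titration format.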
TDP1 cell noCPT – qHTS for Inhibitors of human tyrosyl-DNA phosphodiesterase 1 (TDP1): qHTS in cells in absence of CPT. DT40 Tdp1-/- hTDP1 cells, no CPT, ATP luminescence, 48 h. Potency, µM (top dose mostly 46.2 µM), without a hit: at the highest dose activity change, negative = growth inhibition, actives largely listed as inhibitors. 15% of 420,000 active. AID 686978, 2013; further: on the % scale 0 is the no-effect control and ±100 the full control effect; nearly all actives have a fitted effect of over 55% in size
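Chicken DT40 Tdp1-/- cells stably complemented with human TDP1 were seeded at 400 cells/well with DMSO in place of 20 nM camptothecin. After compound pinning, cells grew at least 48 hr at 37 °C; viability read by CellTiter-Glo luminescence.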
TDP1 inh – blocks human tyrosyl-DNA phosphodiesterase 1; Q9NUW8; recombinant TDP1, AlphaScreen DNA substrate cleavage; Potency, µM (top dose mostly 130 µM), for the others: at the top dose activity change, negative = inhibition, hits mostly inhibitors; 0.28% of 350,000 active; AID 485290; further: on the % scale 0 is the no-effect control and ±100 the full control effect; nearly all actives have a fitted effect of over 40% in size
Target sequence (Q9NUW8 whole entry, looked up): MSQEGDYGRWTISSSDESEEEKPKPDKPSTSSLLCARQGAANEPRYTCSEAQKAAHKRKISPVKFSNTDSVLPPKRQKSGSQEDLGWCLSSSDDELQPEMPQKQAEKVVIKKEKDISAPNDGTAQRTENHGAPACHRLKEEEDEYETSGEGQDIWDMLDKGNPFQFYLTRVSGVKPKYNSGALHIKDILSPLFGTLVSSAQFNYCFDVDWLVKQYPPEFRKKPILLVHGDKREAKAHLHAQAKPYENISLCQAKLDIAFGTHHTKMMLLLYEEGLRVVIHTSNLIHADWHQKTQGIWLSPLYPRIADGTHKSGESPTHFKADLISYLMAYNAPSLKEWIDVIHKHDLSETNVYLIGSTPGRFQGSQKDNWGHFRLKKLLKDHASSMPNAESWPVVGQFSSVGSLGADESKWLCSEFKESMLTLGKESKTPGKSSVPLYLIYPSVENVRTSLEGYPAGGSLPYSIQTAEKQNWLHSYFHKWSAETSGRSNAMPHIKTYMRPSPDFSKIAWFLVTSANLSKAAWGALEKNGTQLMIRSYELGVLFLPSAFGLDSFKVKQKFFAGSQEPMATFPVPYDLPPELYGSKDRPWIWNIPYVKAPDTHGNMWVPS
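E. coli-derived human Tdp1, 1 nM final. Cpd preinc 15 min RT; substrate 15 nM final, 5 min RT; AS bead mix 10 ug/ml final, 10 min RT. Signal loss = tyrosine-FITC cleavage. No-enzyme wells = max signal.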
ClpP mod – qHTS Assay for Activators of ClpP; ATP-dependent Clp protease proteolytic subunit (Bacillus subtilis (strain 168)), P80244; purified B. subtilis ClpP, FRET peptide cleavage, 20 min; Potency, µM (titrated, usually from 57.5 µM), for the others: at the top dose activity change, negative = active; 1.9% of 340,000 active; AID 651965, 2013; active means well fitted falling curve with a large enough effect; inconclusive means small, poorly fitted or top-dose-only effect; inactive means no such curve, though single readings can be large or run the other way; further: the source files actives as falling curves though it sought activators and does not explain the sign; nearly all actives have a fitted effect of over 65% in size
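Buffer: 100 mM Tris/HCl pH8, 100 mM KCl, 0.05% low protease BSA, 2.5% glycerol, 0.01% Tween-20. ClpP 10 microg/mL final; 20 min RT; delta FRET normalized to ADEP and DMSO controls.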
An asterisk follows results filed as active; [ ] = dose if it differs, or a comment. This is a sample that favours compounds with a hit; in the whole collection about 17% have one here. Unless noted, the call rests on the fitted dose curve; in most records, active means well fitted curve in the direction sought with a large enough effect; inconclusive means small, poorly fitted or top-dose-only effect, or another doubt; inactive means no such curve, though single readings can be large; an effect the other way counts as inactive or inconclusive. Potency means the concentration at half of the fitted maximal effect.

Results for CC(C)Oc1ccc(CC(=O)NNC(=S)Nc2ccccc2)cc1 ?
TDP1 cell CPT: inconclusive; TDP1 cell noCPT: inconclusive; ClpP mod: 1%

How did CCCC(=O)N1CCCC1(C)C(=O)Nc1ccc2cn[nH]c2c1 (stereo not drawn) do in these assays?
TDP1 cell CPT: -27%; TDP1 cell noCPT: -2%; ClpP mod: -3%

How did CC(OC(=O)Cc1n[nH]c(=O)c2ccccc12)C(=O)Nc1ccc(Cl)cn1 (stereo not drawn) do in these assays?
TDP1 cell CPT: inconclusive; TDP1 cell noCPT: inconclusive; TDP1 inh: 6%[56.1 µM]; ClpP mod: -2%

How did Cc1cc(C)cc(N(C(=O)c2sc(C)nc2C)C(C(=O)NC(C)(C)C)c2ccncc2)c1 (stereo not drawn) do in these assays?
TDP1 cell CPT: -17%; TDP1 cell noCPT: -14%; TDP1 inh: 6%

How did CC(C)NC[C@@H](O)COc1ccc(CCOCC2CC2)cc1 do in these assays?
TDP1 cell CPT: 11%; TDP1 cell noCPT: -10%; TDP1 inh: 3%[56.1 µM]

How did CN1/C(=C\C(=O)COc2ccc3c(c2)OCO3)C(C)(C)c2ccccc21 do in these assays?
TDP1 cell CPT: 8.2µM*; TDP1 cell noCPT: 8.2µM*; TDP1 inh: 5%; ClpP mod: -18%

Results for CC(C)C[C@H]1CN=C(Nc2ccccc2)N1CC1CCCC1 ?
TDP1 cell CPT: inconclusive; TDP1 cell noCPT: 16µM*; ClpP mod: -1%

Results for CCc1ccc(C2=CC(c3cccc(Br)c3)n3nnnc3N2)cc1 (stereo not drawn) ?
TDP1 cell CPT: 18µM*; TDP1 cell noCPT: 15µM*; TDP1 inh: 5%; ClpP mod: -2%

Results for COc1ccc(C(=O)C2CCCN(Cc3cccn3-c3cccnc3)C2)cc1OC (stereo not drawn) ?
TDP1 cell CPT: 16µM*; TDP1 cell noCPT: 15µM*

Results for O=C(Nc1cccc(F)c1)C1CCCN(c2cnccn2)C1 (stereo not drawn) ?
TDP1 cell CPT: -22%; TDP1 cell noCPT: -26%; TDP1 inh: 1%; ClpP mod: -6%

What do the screens show for `Cc1ccc(C)c(-c2cc(C(=O)N/N=C/c3cccnc3)c3ccccc3n2)c1`?
TDP1 cell CPT: inconclusive; TDP1 cell noCPT: inconclusive; TDP1 inh: 4%; ClpP mod: 0%

Results for Cc1cc2sc3nc(=O)n(-c4ccccc4)c(=O)n3c2cc1C ?
TDP1 cell CPT: inconclusive; TDP1 cell noCPT: inconclusive; TDP1 inh: 4%; ClpP mod: -5%

What do the screens show for `O=C(CNC(=O)c1cccc(F)c1)N/N=C/c1cc(Br)ccc1OCc1ccccc1`?
TDP1 cell CPT: inconclusive; TDP1 cell noCPT: inconclusive; TDP1 inh: 3%; ClpP mod: -9%

What do the screens show for `O=C(CCc1nc(-c2ccccc2)no1)NCc1ccccc1CN1CCOCC1`?
TDP1 cell CPT: inconclusive; TDP1 cell noCPT: inconclusive; TDP1 inh: 1%; ClpP mod: -1%

Results for Cc1cc(C)nc(NS(=O)(=O)c2ccc(NC(=O)COc3ccc(Cl)cc3C)cc2)n1 ?
TDP1 cell CPT: inconclusive; TDP1 cell noCPT: 18µM*; TDP1 inh: 5%; ClpP mod: -1%

How did Cc1cc(C)nc(N/N=C/c2ccco2)n1 do in these assays?
TDP1 cell CPT: -3%; TDP1 cell noCPT: -17%; TDP1 inh: -3%; ClpP mod: -1%

What do the screens show for `Cn1cc(S(=O)(=O)NC[C@H]2O[C@@H](n3cnc4c(N)ncnc43)[C@H](O)[C@@H]2O)cn1`?
TDP1 cell CPT: 2%; TDP1 cell noCPT: -4%; TDP1 inh: 1%[56.1 µM]; ClpP mod: -3%

How did Brc1ccc(-c2csc(NNC3=NCCCCC3)n2)cc1 do in these assays?
TDP1 cell CPT: inconclusive; TDP1 cell noCPT: inconclusive; TDP1 inh: 11%; ClpP mod: 1%

What do the screens show for `O=C(c1cnn(-c2nccc(-c3ccccc3F)n2)c1C1CC1)N1CCN(CCO)CC1`?
TDP1 cell CPT: 19%[9.04 µM]; TDP1 cell noCPT: -10%

What do the screens show for `CC(C)Cn1c(CN2CCN(c3cccc(Cl)c3)CC2)nc2c1c(=O)[nH]c(=O)n2C`?
TDP1 cell CPT: 18µM*; TDP1 cell noCPT: 21µM*; TDP1 inh: 9%; ClpP mod: -1%

Results for O=c1ccn([C@@H]2O[C@H](COS(=O)(=O)O)[C@@H](O)[C@H]2O)c(=O)[nH]1 ?
TDP1 cell CPT: 5.2µM*; TDP1 cell noCPT: 4.1µM*; TDP1 inh: 2%; ClpP mod: -3%

Results for CC1Cc2ccccc2N1C(=O)CSc1nnc2c(n1)[nH]c1ccc(F)cc12 (stereo not drawn) ?
TDP1 cell CPT: inconclusive; TDP1 cell noCPT: 21µM*; TDP1 inh: -5%; ClpP mod: 0%

Results for COc1ccc(/C=C2/SC(=S)N(CCCC(=O)Nc3ccc(O)cc3)C2=O)cc1OC ?
TDP1 cell CPT: inconclusive; TDP1 cell noCPT: 15µM*; TDP1 inh: 5%; ClpP mod: 0%

What do the screens show for `CCCS(=O)(=O)NC(=O)C1(C)CCN(C(=O)c2cc(C)nn2C(C)(C)C)C1` (stereo not drawn)?
TDP1 cell CPT: -11%; TDP1 cell noCPT: -3%; ClpP mod: 1%

What do the screens show for `COc1cc(C(=O)NCC(c2ccc(N(C)C)cc2)N2CCCC2)cc(OC)c1OC` (stereo not drawn)?
TDP1 cell CPT: 18µM*; TDP1 cell noCPT: inconclusive; TDP1 inh: -1%; ClpP mod: -1%

What do the screens show for `Nc1nonc1-n1nnc(C(=O)N/N=C/c2c(Cl)cccc2Cl)c1CN1CCOCC1`?
TDP1 cell CPT: -4%; TDP1 cell noCPT: -7%; TDP1 inh: 11%[0.0935 µM]

What do the screens show for `COCCn1c(SCC#N)nnc1-c1ccccc1`?
TDP1 cell CPT: 1%; TDP1 cell noCPT: -13%; TDP1 inh: 6%; ClpP mod: 1%

Results for COCCNC(=S)N(CCc1c(C)[nH]c2ccc(F)cc12)Cc1cccs1 ?
TDP1 cell CPT: inconclusive; TDP1 cell noCPT: 23µM*; TDP1 inh: 7%; ClpP mod: 0%

What do the screens show for `CCN(Cc1ccccc1)C(=O)CN1C(=O)COc2ccc(S(=O)(=O)N3CCCCCC3)cc21`?
TDP1 cell CPT: 21µM*; TDP1 cell noCPT: 23µM*; TDP1 inh: 4%; ClpP mod: 3%

What do the screens show for `CC1CCc2cc(F)ccc2N1C(=O)CSc1nnc2c3ccccc3n(C)c2n1` (stereo not drawn)?
TDP1 cell CPT: 18µM*; TDP1 cell noCPT: 21µM*; TDP1 inh: -3%; ClpP mod: -1%

Results for O=C(c1ccc(S(=O)(=O)Cc2cc(F)ccc2F)c([N+](=O)[O-])c1)N1CCCC1 ?
TDP1 cell CPT: 3.3µM*; TDP1 cell noCPT: 2.9µM*; TDP1 inh: 5%
